What is called AC50 is the midpoint of the concentration-response curve, whichever way the signal moves.

The campaign covered roughly 16,000 compounds. About 5,700 (36%) were called active. Inconclusive results (about 24%) are left out. Calls follow the shape of the dose curve; as a rule, active = well fitted curve in the direction sought with a large enough effect; inconclusive = small, poorly fitted or top-dose-only effect, or effect the other way; inactive = no such curve, though single readings can be large or run the other way. The list shows a part of the results. Square brackets hold non-standard residues; d marks the D form. Peptide text beside a SMILES is read from it.

Experimental findings from PubChem BioAssay AID1851 (National Center for Advancing Translational Sciences (NCATS), 2009) are described below.
% is scaled to controls: 0 for no effect and ±100 for the full control effect.

For this experiment, the target named is Cytochrome P450 1A2 (Homo sapiens) (UniProt P05177). The experiment in a line: Cytochrome panel assay with activity outcomes. The following applies: recombinant CYP, pro-luciferin dealkylation, luminescence, p450-cyp1a2; series mostly up to 57.1 µM; activity, negative = inhibition: at the top concentration.
Sequence of Cytochrome P450 1A2 (Homo sapiens) (P05177 whole entry, looked up): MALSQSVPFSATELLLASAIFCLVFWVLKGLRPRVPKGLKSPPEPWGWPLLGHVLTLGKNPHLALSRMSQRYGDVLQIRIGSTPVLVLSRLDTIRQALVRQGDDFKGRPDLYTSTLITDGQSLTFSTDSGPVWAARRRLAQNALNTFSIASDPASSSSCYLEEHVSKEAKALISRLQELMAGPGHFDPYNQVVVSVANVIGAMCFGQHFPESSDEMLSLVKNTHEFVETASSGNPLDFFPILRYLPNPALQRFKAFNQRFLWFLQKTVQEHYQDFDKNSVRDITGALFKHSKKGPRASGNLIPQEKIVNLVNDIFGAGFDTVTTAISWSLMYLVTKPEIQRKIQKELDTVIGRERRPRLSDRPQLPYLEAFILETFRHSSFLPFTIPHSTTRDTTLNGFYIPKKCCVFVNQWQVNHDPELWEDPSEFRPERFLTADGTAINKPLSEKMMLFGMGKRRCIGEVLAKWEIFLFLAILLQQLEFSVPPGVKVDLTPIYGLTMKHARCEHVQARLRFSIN
For `N[C@@H]1[C@@H]2[C@@H]3C[C@H]4N(CC[C@@]14C(=O)C(=O)O)CC3=CCO[C@@H]2CC(=O)O`, the activity, negative = inhibition is -16.1% [at 11.4 µM] (inactive). Consider `CCCn1c(N)c(C(=O)CSc2nc(C)cs2)c(=O)n(C)c1=O`, for which the concentration at half-maximal activity (AC50) was 15.8 µM (active).

For `CS(=O)(=O)N1CCC[C@@]2(CCN(c3ccncc3)C2)C1`, the “activity, negative = inhibition” value was -0.751% (inactive). Consider `O=S(=O)(O)c1ccc(-c2nnc(-c3ccccn3)nc2-c2ccc(S(=O)(=O)O)o2)o1`, for which the activity, negative = inhibition is -8.46% [at 11.4 µM] (inactive). Same read-out and setting: the value for `O=C(O)/C(=C\c1ccc(O)cc1)c1cccc2ccccc12` was -10.8% [at 11.4 µM] (inactive); that for `O=C(O)[C@@H](Cc1c[nH]c2ccccc12)C(=O)NO` was -20.4% [at 11.4 µM] (inactive). For the compound `COc1cccc(C2C(C(=O)c3cc4ccccc4o3)=C(O)C(=O)N2c2cc(C)on2)c1OC` (centres undefined), the “activity, negative = inhibition” value was -22.3% (inactive). As for `CCCCOC(=O)CSc1nnc(-c2cc(OC)c(OC)c(OC)c2)o1`, the AC50 is 31.6 µM (active). `Cc1ccccc1OCC(=O)N/N=C1\CCOc2c(C)cccc21`: the “activity, negative = inhibition” value was -14% (inactive). Turning to `COc1ccc(/C(O)=C2/C(=O)C(=O)N(CCCC(=O)O)C2c2ccc(OC)cc2)cc1` (centres undefined), the “activity, negative = inhibition” value is -24% (inactive). Same read-out and setting: as for `Cc1ccc(Sc2ccc(NC(=O)c3ccc(S(C)(=O)=O)cc3Cl)cc2)cc1`, the figure is 3.32% (inactive). Regarding `COC(=O)c1cc2c(ccn2-c2ccc(F)cc2)n1CC(C)C`, the AC50 was 0.501 µM (active).

For `CCc1nnc(NC(=O)c2c(C)nn(-c3ccccc3)c2Cl)s1`, the AC50 is 7.08 µM (active). Take `CC(=NCCN1CCN(C(=S)Nc2ccccc2)CC1)C1=C(O)CC(C)(C)CC1=O`: the “activity, negative = inhibition” value was -2.56% (inactive). On to `Cc1ccccc1CN1C2=NCCN2C(=O)C2=C1CCN(Cc1ccccc1)C2`, for which the activity, negative = inhibition is -2.99% [at 11.4 µM] (inactive). As to `O=S(=O)(c1ccccc1)N1CCN(c2cc(-c3ccccc3)nc3ncnn23)CC1`, the AC50 was 0.794 µM (active). Consider `COc1cccc(-c2[nH]nc3c2C(c2ccsc2)C(C#N)=C(N)O3)c1` (centres undefined), for which the AC50 was 1.12 µM (active). On the same count and under the same terms, the value for `NC(=O)c1ccc(-c2ncc(-c3ccccc3)o2)cc1` was 0.631 µM (active). Take `Clc1ccccc1-c1nc(Nc2ccncc2)c2ccccc2n1`: the concentration at half-maximal activity (AC50) is 0.501 µM (active). `COC(=O)Nc1nc2ccc(C(=O)c3cccs3)cc2[nH]1`: the AC50 is 0.794 µM (active). For the compound `O=C(NCC1CCCO1)C(c1cccnc1)N(C(=O)Cc1cccs1)c1cccnc1` (centres undefined), the “activity, negative = inhibition” value was 3.77% (inactive).

Turning to `CCc1ccccc1OC[C@@H](O)CN[C@H]1CCCc2ccccc21`, the AC50 is 12.6 µM (active).

As to `c1cncc(CNc2nc(-c3ccc4c(c3)OCO4)nc3ccccc23)c1`, the AC50 was 0.1 µM (active).

With `Cc1ccccc1OCC(=O)OC1CCN(C)CC1`, the “activity, negative = inhibition” value is 5.7% (inactive).

As to `CSc1nncc(/C(C)=N\Nc2ccccc2)n1`, the AC50 is 12.6 µM (active).

With `C=CCSc1nc(Oc2ccccc2)c2sccc2n1`, the half-maximal activity concentration (AC50) was 2.51 µM (active).

On to `CCn1c(CNC(=O)COc2ccc(C(C)C)cc2)nnc1SCC(=O)Nc1cc(F)ccc1C`, for which the “activity, negative = inhibition” value is -7% (inactive). As for `COc1ccc(S(=O)(=O)N(CC(=O)N2CCCC2)Cc2ccccc2)cc1`, the “activity, negative = inhibition” value is 2.54% (inactive). On the same count and under the same terms, the value for `CSCC[C@H](C=O)NC(=O)[C@H](CC(C)C)NC(=O)[C@H](CC(C)C)NC(C)=O` (Ac-Leu-Leu-[dM]-aldehyde) was -11.3% (inactive). Turning to `COc1ccc2[nH]cc(CCNc3cc(-c4ccccc4C)ncn3)c2c1`, the concentration at half-maximal activity (AC50) is 1 µM (active). Regarding `O=C(c1cccc(F)c1)N1CCC2(CC1)CCN(c1ccccc1)CC2`, the half-maximal activity concentration (AC50) was 15.8 µM (active).

For the compound `C(=N\n1cnnc1)/c1cccn1-c1ccccc1`, the AC50 was 8.91 µM (active). As to `CC(=O)OC[C@@H]1O[C@H](CCO/N=C(\C)CCN2CCCc3nc(C)c(C)cc32)C=C[C@@H]1OC(C)=O`, the activity, negative = inhibition was -5.74% [at 11.4 µM] (inactive). Still for that read-out and setting: as for `CC(C)C(NC(=O)C12CC3CC(CC(C3)C1)C2)C(=O)NC1=NCCS1` (centres undefined), the figure is -16.5% (inactive). For `O=C(/C=C/c1cc2c(cc1Br)OCO2)NCc1ccc(Cl)cc1`, the concentration at half-maximal activity (AC50) was 1.58 µM (active).

As for `N=c1ccn2c(n1)O[C@@H]1[C@@H](O)[C@H](CO)O[C@H]12`, the “activity, negative = inhibition” value was -3.76% (inactive).

In the case of `CC(C)C12CN3CC(C(C)C)(CN(C1)C3c1ccco1)C2=O` (centres undefined), the “activity, negative = inhibition” value was 11% (inactive).

As to `Cc1nc(Sc2ccccc2)c(C#N)cc1-c1ccccc1`, the half-maximal activity concentration (AC50) is 1.26 µM (active). With `O=C(NCCc1c[nH]c2ccccc12)C1CCN(c2nnc(N3CCCC3=O)s2)CC1`, the AC50 is 20 µM (active). On the same count and under the same terms, as for `Cc1cccc(CCNc2nc3ccccc3n3nnnc23)c1`, the figure is 0.891 µM (active). For `CC(C)CN1CC2(CCN(C(=O)c3cccc(F)c3)CC2)C1`, the “activity, negative = inhibition” value was 3.33% (inactive). In the case of `O=C(Nc1ccc2c(c1)Cc1ccccc1-2)[C@@H]1[C@H](C(=O)O)[C@]2(Cl)C(Cl)=C(Cl)[C@@]1(Cl)C2(Cl)Cl`, the AC50 is 3.16 µM (active). Take `NC(=O)/C(=N\O)c1ccccc1`: the “activity, negative = inhibition” value was 2.26% (inactive). Still for that read-out and setting: as for `CCOc1ccc(C(CC(=O)O)NC(=O)COc2ccccc2)cc1` (centres undefined), the figure is 5.86% (inactive); as for `COc1cccc(NC(=O)CSc2nc3c(c(-c4ccco4)c2C#N)CCCC3)c1`, -1.32% (inactive). As for `c1ccc2c(Nc3ccncc3)nc(-c3ccc4c(c3)OCO4)nc2c1`, the half-maximal activity concentration (AC50) was 1.26 µM (active). `O=C(Nc1ccc(Cl)cc1Cl)c1cccc(N2C(=O)C=CC2=O)c1`: the AC50 was 12.6 µM (active).

Take `CO/N=C(\C)CCN1CCCCc2nc(C)c(C)cc21`: the activity, negative = inhibition is -3.72% [at 11.4 µM] (inactive). Turning to `COCCn1c(=O)c(-c2ccc(Cl)cc2)nc2cnc(Oc3ccccc3)nc21`, the AC50 is 0.794 µM (active).
